The values that follow come from PubChem BioAssay (NCATS).

Inconclusive results are not listed. Calls of active or inactive are those of the source. Unless noted, the call rests on the fitted dose curve; in most records, active means well fitted curve in the direction sought with a large enough effect; inconclusive means small, poorly fitted or top-dose-only effect, or another doubt; inactive means no such curve, though single readings can be large; an effect the other way counts as inactive or inconclusive.

A short description of test [1]: qHTS for Inhibitors of Cell Surface uPA Generation: Validation Assay (AID 493164). Further: 0% is about no effect. In outline:
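RAW 264.7 cells (4000/well) were plated overnight, then exposed for 18 h at 37 C, 5% CO2 to compounds in a 7-point 1:5 titration (2.45 nM–38.3 uM final). Intracellular ATP was read by ATP-Lite luminescence.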

Test [2] concerns the target Galactokinase (Homo sapiens) (UniProt P51570). Nature of the test: qHTS Validation Assay for Inhibitors of Human Galactokinase (GALK) (AID 493189). Further: 0% is about no effect. The procedure, abridged: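 Inhibition was measured as remaining ATP, detected by luciferase luminescence after a 1 h room-temperature reaction. Final conditions: 5 nM GALK, 100 uM galactose, 35 uM ATP, pH 8.0 HEPES buffer.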
A general note: Quantitative high-throughput screening tests each substance at several concentrations.

Test [3] in a line: Validation screen for small molecules that induce DNA re-replication in SW480 colon adenocarcinoma cells (AID 504364). Further: 0% is about no effect. In outline:
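SW480 cells (250/well) exposed 48 h at 37 C, 5% CO2, then Hoechst-stained 40 min. Nuclear DNA content imaged by fluorescence scanning (405 nm excitation, 500-530 nm emission); re-replication scored as increased nuclei with elevated intensity.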

Test [4] has as its target Peptidyl-prolyl cis-trans isomerase NIMA-interacting 1 (Homo sapiens) (UniProt Q13526). Nature of the test: qHTS Validation Assay to Find Inhibitors of Pin1 (AID 504536; active means well fitted inhibition curve with a large enough effect in the polarisation, with a control signal flat, not every such curve was filed as active; the % refers to the polarisation;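 further: 0% = full Pin1 enzyme wells and -100% = no-enzyme wells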). In outline: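 Fluorescence polarization competition: compounds (titration) displace HiFluor-488-labeled Pin1-1b peptide from Pin1 (0.3 uM final) in pH 7.5 HEPES buffer with DTT, 10 min at room temperature; %Activity normalized to no-enzyme wells, curves fitted.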

The target in test [5] is Phosphoglycerate kinase, glycosomal (Trypanosoma brucei brucei) (UniProt P07378). Nature of the test: qHTS Validation Assay to Find Inhibitors of Phosphoglycerate Kinase (AID 504547).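 Further: control wells lack PGK and mark full inhibition.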 In outline: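 PGK activity was coupled to GAPDH (100nM final), which generates the unstable substrate 1,3-bisphosphoglycerate in-well. Reactions ran 60 minutes at room temperature in 100mM TEA pH 7.6, 5mM MgCl2, 0.01% Tween-20, then Kinase-Glo Plus luminescence was read.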
Chain of Phosphoglycerate kinase, glycosomal (Trypanosoma brucei brucei) (P07378 whole entry, looked up): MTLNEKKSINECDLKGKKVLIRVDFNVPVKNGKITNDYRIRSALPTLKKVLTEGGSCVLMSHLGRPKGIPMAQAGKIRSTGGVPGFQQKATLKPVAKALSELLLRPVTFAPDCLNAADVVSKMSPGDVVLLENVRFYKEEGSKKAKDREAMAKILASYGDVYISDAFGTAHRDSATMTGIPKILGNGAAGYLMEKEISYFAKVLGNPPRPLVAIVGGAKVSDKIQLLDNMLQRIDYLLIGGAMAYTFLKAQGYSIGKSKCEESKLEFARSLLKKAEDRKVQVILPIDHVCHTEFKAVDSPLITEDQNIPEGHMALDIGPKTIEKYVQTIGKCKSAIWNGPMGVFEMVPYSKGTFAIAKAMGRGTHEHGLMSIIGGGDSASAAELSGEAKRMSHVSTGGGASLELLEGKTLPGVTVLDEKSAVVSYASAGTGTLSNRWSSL

In test [6] the target is phosphoglycerate mutase (Leishmania major) (UniProt Q4Q090). Nature of the test: qHTS Validation Assay to Find Inhibitors of Phosphoglycerate Mutase (AID 504548). Further: series mostly up to about 58 µM; on the % scale 0 is the no-effect control and ±100 the full control effect. The procedure, abridged: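 Lm PGAM at 1.25 nM final with substrate in 100 mM TEA pH 7.6, 5 mM MgCl2, 0.01% Tween-20; 45 min at room temperature. Kinase-GloPlus added, 10 min, end-point luminescence read.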
Chain of phosphoglycerate mutase (Leishmania major) (Q4Q090 1-553): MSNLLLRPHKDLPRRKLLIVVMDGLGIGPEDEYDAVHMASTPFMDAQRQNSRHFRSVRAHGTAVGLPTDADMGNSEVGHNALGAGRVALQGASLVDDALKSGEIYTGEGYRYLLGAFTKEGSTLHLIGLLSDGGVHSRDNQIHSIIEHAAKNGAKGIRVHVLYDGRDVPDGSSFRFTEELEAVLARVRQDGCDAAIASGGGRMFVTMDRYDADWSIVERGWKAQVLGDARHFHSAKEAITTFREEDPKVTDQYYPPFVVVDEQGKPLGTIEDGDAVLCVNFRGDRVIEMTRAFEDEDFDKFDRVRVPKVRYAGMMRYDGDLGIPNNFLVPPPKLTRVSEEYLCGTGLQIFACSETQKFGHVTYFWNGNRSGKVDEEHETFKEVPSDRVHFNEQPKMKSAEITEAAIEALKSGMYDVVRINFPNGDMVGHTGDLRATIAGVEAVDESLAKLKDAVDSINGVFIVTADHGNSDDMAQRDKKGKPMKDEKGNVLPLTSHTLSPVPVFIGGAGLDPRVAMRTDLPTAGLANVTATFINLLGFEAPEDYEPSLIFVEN
Test [7] concerns the target Ubiquitin carboxyl-terminal hydrolase 1 (Homo sapiens) (UniProt O94782). Nature of the test: Inhibitors of USP1/UAF1: Pilot qHTS (AID 504865).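 Further: rhodamine fluorescence freed from ubiquitin-rhodamine substrate followed over time; top concentration of the series differs between compounds; on the % scale 0 is the no-effect control and ±100 the full control effect; nearly all actives have a fitted effect of over 35% in size.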 In outline: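 Deubiquitinase activity followed as kinetic rhodamine fluorescence release from 150 nM Ub-Rho. 1 nM USP1/UAF1 with compound, after 15 min room-temperature preincubation, in HEPES pH 7.8 buffer containing TCEP, EDTA, BSA and Tween-20.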

A short description of test [8]: qHTS for Inhibitors of ATXN expression: Validation of Cytotoxic Assay (AID 588349). Further: on the % scale 0 is the no-effect control and ±100 the full control effect. The procedure, abridged: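 HEK293 cells treated with titrated compound for 72 hr at 37 degrees C; viability read as intracellular ATP by CellTiter Glo luminescence.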
A short description of test [9]: qHTS for Inhibitors of ATXN expression: Validation (AID 588378). Further: series mostly up to about 57 µM; on the % scale 0 is the no-effect control and ±100 the full control effect; nearly all actives have a fitted effect of over 75% in size. In outline: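 Luciferase luminescence (Bright-Glo) from an ATXN2-FFLuc HEK293 line after 24 h compound exposure at 37 °C, preceded by a CellTiter-Fluor fluorescence viability read. Serial dilutions of a reference ATXN2 inhibitor and a luciferase inhibitor served as controls.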
Test [10] addresses Bile acid receptor (Homo sapiens) (UniProt Q96RI1). Nature of the test: qHTS assay for small molecule antagonists of farnesoid X receptor signaling (AID 588526; calls by dose curve; further: on the % scale 0 is the no-effect control and ±100 the full control effect). In outline: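 Antagonist mode: titrated compounds tested against chenodeoxycholic acid stimulation (normalized to 50 uM CDCA and DMSO) in GeneBLAzer HEK293T cells for 16 h. Beta-lactamase read by CCF4 fluorescence; IC50 from Hill fits.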

Test [11] can be described thus: qHTS assay for small molecule antagonists of peroxisome proliferator-activated receptor delta signaling (AID 588535; active means well fitted inhibition curve with a large enough effect in the signal ratio, with a control signal flat, not every such curve was filed as active; the % refers to the signal ratio;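 on max response: cells co-treated with a PPAR-delta agonist as stimulator during compound exposure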). Particulars: HEK293T PPARd-UAS-bla, beta-lactamase FRET ratio, 18 h; 460 nm channel. The procedure, abridged: (§1)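 Antagonist-mode beta-lactamase reporter (GeneBLAzer PPAR-delta-UAS-bla) in HEK293T cells, 2% charcoal/dextran FBS, 4000 cells/well. Compound titrations, 18 h at 37 C; CCF4 ratio read, IC50 and efficacy from Hill fits.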

Test [12] addresses Peroxisome proliferator-activated receptor delta (Homo sapiens) (UniProt Q03181). The test is described as above. The procedure, abridged:
as §1

In test [13] the target is Peroxisome proliferator-activated receptor gamma (Homo sapiens) (UniProt P37231). Nature of the test: qHTS assay for small molecule agonists of peroxisome proliferator-activated receptor gamma signaling (AID 588536; active means well fitted curve in the direction sought with a large enough effect in the signal ratio, with a control signal flat, not every such curve was filed as active; the % refers to the signal ratio;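 further: 0% = DMSO basal wells and 100% = rosiglitazone at 2 µM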). The procedure, abridged:
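GeneBLAzer PPAR-gamma-UAS-bla HEK293 cells in 1% charcoal/dextran-treated FBS medium were treated 16 h at 37 C with compounds. Beta-lactamase activity was read by CCF4 ratio (460/530 nm). Response was normalized to 2 uM rosiglitazone (100%) and DMSO, then Hill-fitted for EC50 and efficacy.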

A short description of test [14]: Nrf2 qHTS screen for inhibitors: Validation (AID 493153; active means well fitted inhibition curve with a large enough effect in the main read-out, with a control signal flat, not every such curve was filed as active). Particulars: Potency: luciferase luminescence; viability change: measured here: cytotoxicity max response. In outline: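 A549 cells carrying ARE-firefly luciferase reporter, 5000 cells/well in 5% FBS OPTI-MEM, treated with compound over a concentration series for 18-24 h at 37 C. Luciferase luminescence gave Nrf2 activity; CellTiter-Fluor fluorescence gave viability.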

In test [15] the target is Estrogen receptor (Homo sapiens) (UniProt P03372). Nature of the test: qHTS assay for small molecule agonists of estrogen receptor alpha signaling (AID 588514; calls by dose curve;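 further: 0% = vehicle only and 100% = reference agonist; nearly all actives have a fitted effect of over 70% in size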). In outline:
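ER-alpha-UAS-bla GripTite HEK293 cells, 5000/well in 2% charcoal/dextran-stripped FBS medium, treated with compound titrations 18 h at 37 C. CCF4 beta-lactamase read by fluorescence after 2 h RT; normalised to 20 nM 17-beta-estradiol (100%) and DMSO (0%), Hill fit for EC50 and efficacy.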

The target in test [16] is DNA dC->dU-editing enzyme APOBEC-3G (Homo sapiens) (UniProt Q9HC16). Nature of the test: qHTS for inhibitors of Vif-A3G interactions: Validation (AID 588379). Further: 0% is about no effect. The procedure, abridged:
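HeLa cells stably expressing Vif and A3G-eYFP, 700 cells/well, incubated overnight at 37 deg C, then exposed to compound overnight at 37 deg C. Inhibition of Vif-mediated degradation read as increased yellow fluorescence (Ex 488/Em 500-530) by laser-scanning cytometry.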

Chain of Peptidyl-prolyl cis-trans isomerase NIMA-interacting 1 (Homo sapiens) (Q13526 whole entry, looked up): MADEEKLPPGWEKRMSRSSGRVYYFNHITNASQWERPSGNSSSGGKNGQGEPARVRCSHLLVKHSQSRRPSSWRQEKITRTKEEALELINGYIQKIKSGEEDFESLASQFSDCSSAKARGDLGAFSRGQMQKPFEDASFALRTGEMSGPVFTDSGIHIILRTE
Chain of Galactokinase (Homo sapiens) (P51570 whole entry, looked up): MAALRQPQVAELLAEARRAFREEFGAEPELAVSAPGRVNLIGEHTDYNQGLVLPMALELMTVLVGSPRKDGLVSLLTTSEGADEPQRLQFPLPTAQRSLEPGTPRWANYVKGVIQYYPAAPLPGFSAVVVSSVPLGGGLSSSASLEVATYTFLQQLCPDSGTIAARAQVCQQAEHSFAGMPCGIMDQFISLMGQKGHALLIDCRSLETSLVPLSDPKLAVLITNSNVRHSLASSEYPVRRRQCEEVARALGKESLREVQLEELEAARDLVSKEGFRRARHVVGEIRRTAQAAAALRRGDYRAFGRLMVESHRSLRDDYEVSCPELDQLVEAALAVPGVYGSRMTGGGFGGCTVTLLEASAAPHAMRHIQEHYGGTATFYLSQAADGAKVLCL
Chain of DNA dC->dU-editing enzyme APOBEC-3G (Homo sapiens) (Q9HC16 whole entry, looked up): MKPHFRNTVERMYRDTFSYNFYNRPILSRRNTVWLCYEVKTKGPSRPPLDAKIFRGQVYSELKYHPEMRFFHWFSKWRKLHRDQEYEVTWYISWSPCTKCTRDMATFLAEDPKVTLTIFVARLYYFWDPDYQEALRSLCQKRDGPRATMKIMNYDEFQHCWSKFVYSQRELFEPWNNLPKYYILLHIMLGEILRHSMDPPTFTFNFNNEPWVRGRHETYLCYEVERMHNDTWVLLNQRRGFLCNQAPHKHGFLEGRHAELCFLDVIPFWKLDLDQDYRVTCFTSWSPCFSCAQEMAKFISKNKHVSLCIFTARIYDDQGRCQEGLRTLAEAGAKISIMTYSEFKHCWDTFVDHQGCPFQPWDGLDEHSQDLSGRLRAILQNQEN
Chain of Ubiquitin carboxyl-terminal hydrolase 1 (Homo sapiens) (O94782 whole entry, looked up): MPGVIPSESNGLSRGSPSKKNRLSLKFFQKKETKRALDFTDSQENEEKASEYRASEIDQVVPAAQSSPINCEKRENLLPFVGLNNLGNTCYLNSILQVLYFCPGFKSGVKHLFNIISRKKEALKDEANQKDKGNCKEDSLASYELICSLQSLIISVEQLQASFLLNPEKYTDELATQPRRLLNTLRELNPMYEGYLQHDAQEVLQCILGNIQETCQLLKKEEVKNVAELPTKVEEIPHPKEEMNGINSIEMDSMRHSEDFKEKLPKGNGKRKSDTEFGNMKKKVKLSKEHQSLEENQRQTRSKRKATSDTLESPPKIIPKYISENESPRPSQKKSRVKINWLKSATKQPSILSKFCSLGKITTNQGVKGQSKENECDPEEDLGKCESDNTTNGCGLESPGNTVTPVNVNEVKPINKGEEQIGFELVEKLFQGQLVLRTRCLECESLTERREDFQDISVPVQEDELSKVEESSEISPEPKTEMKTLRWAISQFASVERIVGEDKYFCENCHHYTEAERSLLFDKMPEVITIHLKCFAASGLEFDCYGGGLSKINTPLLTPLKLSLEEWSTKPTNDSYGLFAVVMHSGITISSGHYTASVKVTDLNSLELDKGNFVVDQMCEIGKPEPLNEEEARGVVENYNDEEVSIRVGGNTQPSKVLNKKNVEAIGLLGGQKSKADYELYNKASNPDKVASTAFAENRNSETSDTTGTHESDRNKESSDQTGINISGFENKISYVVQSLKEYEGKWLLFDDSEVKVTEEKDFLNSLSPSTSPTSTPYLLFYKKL
Chain of Peroxisome proliferator-activated receptor delta (Homo sapiens) (Q03181 whole entry, looked up): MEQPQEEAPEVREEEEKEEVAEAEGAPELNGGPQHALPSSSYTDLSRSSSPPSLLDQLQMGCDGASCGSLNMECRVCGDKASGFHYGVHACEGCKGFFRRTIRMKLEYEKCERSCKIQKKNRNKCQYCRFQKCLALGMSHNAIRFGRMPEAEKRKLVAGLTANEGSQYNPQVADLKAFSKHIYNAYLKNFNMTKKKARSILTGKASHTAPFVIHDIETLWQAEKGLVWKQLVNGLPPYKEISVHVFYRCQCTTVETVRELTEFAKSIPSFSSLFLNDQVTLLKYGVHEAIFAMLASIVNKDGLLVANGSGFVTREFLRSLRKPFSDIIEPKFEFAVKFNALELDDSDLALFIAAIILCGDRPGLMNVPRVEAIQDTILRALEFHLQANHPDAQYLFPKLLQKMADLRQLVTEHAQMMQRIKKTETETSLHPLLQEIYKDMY
Chain of Estrogen receptor (Homo sapiens) (P03372 whole entry, looked up): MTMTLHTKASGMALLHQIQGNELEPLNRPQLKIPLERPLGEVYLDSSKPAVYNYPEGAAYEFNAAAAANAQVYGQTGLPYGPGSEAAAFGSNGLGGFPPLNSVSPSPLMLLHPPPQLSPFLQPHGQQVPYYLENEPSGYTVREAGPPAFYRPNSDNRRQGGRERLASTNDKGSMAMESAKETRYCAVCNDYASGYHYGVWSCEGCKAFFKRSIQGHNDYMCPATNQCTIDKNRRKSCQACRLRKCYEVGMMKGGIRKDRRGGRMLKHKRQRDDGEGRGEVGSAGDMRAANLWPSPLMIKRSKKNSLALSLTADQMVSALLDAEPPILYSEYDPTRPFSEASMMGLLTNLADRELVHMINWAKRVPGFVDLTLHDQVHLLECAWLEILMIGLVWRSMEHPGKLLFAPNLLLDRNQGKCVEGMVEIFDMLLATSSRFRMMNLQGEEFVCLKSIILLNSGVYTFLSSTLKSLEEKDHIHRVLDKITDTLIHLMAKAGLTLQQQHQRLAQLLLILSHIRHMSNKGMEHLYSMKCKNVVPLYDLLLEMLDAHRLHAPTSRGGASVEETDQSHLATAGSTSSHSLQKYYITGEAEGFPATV
Chain of Bile acid receptor (Homo sapiens) (Q96RI1 whole entry, looked up): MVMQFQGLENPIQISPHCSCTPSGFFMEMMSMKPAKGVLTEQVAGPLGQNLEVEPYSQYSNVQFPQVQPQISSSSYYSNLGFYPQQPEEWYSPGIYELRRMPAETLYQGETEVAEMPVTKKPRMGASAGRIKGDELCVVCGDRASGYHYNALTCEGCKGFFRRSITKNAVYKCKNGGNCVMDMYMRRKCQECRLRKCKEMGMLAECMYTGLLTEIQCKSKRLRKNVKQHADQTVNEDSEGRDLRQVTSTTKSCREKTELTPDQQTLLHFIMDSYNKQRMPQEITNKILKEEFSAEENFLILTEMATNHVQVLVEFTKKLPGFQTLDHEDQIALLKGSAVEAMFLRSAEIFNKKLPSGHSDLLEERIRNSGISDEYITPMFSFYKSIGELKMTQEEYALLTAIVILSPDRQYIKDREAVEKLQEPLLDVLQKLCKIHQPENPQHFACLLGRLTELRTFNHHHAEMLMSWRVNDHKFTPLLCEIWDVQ
Chain of Peroxisome proliferator-activated receptor gamma (Homo sapiens) (P37231 whole entry, looked up): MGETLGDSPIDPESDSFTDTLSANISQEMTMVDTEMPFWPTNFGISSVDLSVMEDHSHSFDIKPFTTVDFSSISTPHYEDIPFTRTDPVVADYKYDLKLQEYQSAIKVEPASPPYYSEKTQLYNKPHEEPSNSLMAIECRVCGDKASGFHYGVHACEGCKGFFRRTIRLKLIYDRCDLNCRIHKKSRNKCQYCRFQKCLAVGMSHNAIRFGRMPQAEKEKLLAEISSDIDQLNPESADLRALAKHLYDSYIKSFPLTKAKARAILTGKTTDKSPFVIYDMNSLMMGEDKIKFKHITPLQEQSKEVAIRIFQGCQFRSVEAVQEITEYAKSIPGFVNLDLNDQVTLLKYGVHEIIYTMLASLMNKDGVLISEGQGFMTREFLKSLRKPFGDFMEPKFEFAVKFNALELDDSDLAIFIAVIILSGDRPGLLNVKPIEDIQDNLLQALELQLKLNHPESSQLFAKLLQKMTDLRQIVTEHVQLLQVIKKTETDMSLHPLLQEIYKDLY

`CN(C)CCOC(C)(c1ccccc1)c1ccccn1` (stereo not given): the result in test [1], in [2], in [3], in test [4], in [5] and in test [6] was inactive. The molecule was called inactive in test [10], in test [12] and in test [13]. In addition, the Potency entry in [7], in [8] and in [9] was “inactive” in each case. Further, the max response in test [11] was -48.6%.
As for `CN(C)CCC=C1c2ccccc2CCc2ccccc21`, the Potency entry in [14] is “inactive”. Moreover, in test [14], the viability change turned out to be 9.1%. In addition, the call in test [1], in test [2], in [3], in test [4], in [5] and in test [6] was inactive. Also, the call in [15] and in test [12] was inactive. In test [11], the max response was found to be 10%.
For the molecule `CN(C)CC[C@@H](c1ccc(Cl)cc1)c1ccccn1`, the molecule was classed as inactive in [1], in [2], in test [3], in [4], in [5] and in test [6]. For the same molecule, the Potency entry in [7], in test [8] and in [9] was “inactive” throughout.
Take `CCCn1cnc2c1c(=O)n(CCCCC(C)=O)c(=O)n2C`: the outcome in test [1], in [2], in [3], in test [4], in [5] and in test [6] was inactive. For the same molecule, the Potency entry in [7], in test [8] and in test [9] was “inactive” in each case.
With `C#CCN(C)Cc1ccccc1`, the outcome in [1], in [2], in test [3], in test [4], in test [5] and in [6] was inactive. Also, the Potency entry in [7], in test [8] and in test [9] was “inactive” each time.
For the molecule `OCCN1CCN(CCCN2c3ccccc3Sc3ccc(Cl)cc32)CC1`, the Potency entry in test [14] and in [7] was “inactive” each time. For the same molecule, in test [14], the viability change was -4.58%. Also, the result in [1], in test [2], in test [4], in test [5] and in [6] was inactive.
As for `CNCC(O)c1ccc(O)c(O)c1` (stereo not given), the Potency result in [14], in test [7] and in [9] was “inactive” each time. For the same molecule, in test [14], the viability change was 1.42%. Besides, the call in [1], in test [2], in test [3], in test [4], in [5] and in [6] was inactive.
As to `CC1=C(CC(=O)O)c2cc(F)ccc2/C1=C\c1ccc(S(C)=O)cc1` (stereo not given), the Potency result in test [14], in [7], in test [8] and in test [9] was “inactive” each time. For the same molecule, the viability change in [14] is -1.89%. For the same molecule, the call in [1], in test [2], in test [3], in [4], in test [5] and in [6] was inactive. The call in test [16] was inactive.
Take `C[C@](N)(Cc1ccc(O)cc1)C(=O)O`: the outcome in test [1], in test [2], in test [3], in [4], in test [5] and in test [6] was inactive. Besides, the Potency result in [7], in [8] and in test [9] was “inactive” each time.
Consider `CC(C)C(=O)c1c(C(C)C)nn2ccccc12`, for which the molecule was classed as inactive in test [1], in test [2], in test [3], in test [4], in test [5] and in [6]. Besides, the molecule was classed as inactive in test [16]. In addition, the Potency result in test [7], in test [8] and in test [9] was “inactive” each time.
Take `Nc1ncnc2c1ncn2[C@@H]1O[C@H](CO)[C@@H](O)[C@H]1O`: the Potency result in [14], in test [7], in test [8] and in [9] was “inactive” each time. Moreover, in test [14], the viability change was found to be 4.32%. Further, the molecule was classed as inactive in [1], in test [4], in [5], in test [6] and in test [16].
